# Tested on: Vero E6 infected with SARS-CoV-2
# Test: morphology score (similarity to uninfected cells); higher = more like uninfected cells
# Details: 24 h
row,SMILES,morphology score
1,O=C1CN(/N=C/c2ccc([N+](=O)[O-])o2)C(=O)N1 [nitrofurantoin] (10 µM),0.168
2,O=c1c(-c2ccccc2)c1-c1ccccc1 [diphencyprone] (10 µM),-0.0547
3,C[C@H](NCc1ccc(OCc2ccccc2F)cc1)C(N)=O [priralfinamide] (10 µM),-0.175
4,C[C@@H](N)Cc1c[nH]c2ccc(O)cc12 [alpha-methylserotonin] (10 µM),0.251
5,Cc1nc2ccccc2c(-c2ccc3c4c(ccnc24)CCO3)c1[C@H](OC(C)(C)C)C(=O)O (10 µM),0.0152
6,O=C(O)C1=CCCN(CCOC(c2ccc(C(F)(F)F)cc2)c2ccc(C(F)(F)F)cc2)C1 (10 µM),0.0171
7,NC(=O)Nc1cc(-c2cccc(F)c2)sc1C(=O)N[C@H]1CCCNC1 (0.833333 µM),0.11
8,N=C(N)NC(=N)Nc1ccccc1 [1-phenylbiguanide] (10 µM),0.219
9,C[C@@H](Oc1ccc2[nH]nc(/C=C/c3cnn(CCO)c3)c2c1)c1c(Cl)cncc1Cl (10 µM),-0.00865
10,CC(C)c1cc(-c2ccc(F)c3ccccc23)nc(N)n1 (10 µM),0.153
11,Cc1c(-c2cnccn2)ssc1=S [oltipraz] (10 µM),-0.0383
12,NS(=O)(=O)c1cc2c(cc1C(F)(F)F)NCNS2(=O)=O [hydroflumethiazide] (10 µM),0.112
13,CN(C)c1nc(N)c(C(=O)Nc2cccnc2)nc1Cl (10 µM),0.226
14,CCOC(=O)c1c(C)n(C)c2ccc(O)cc12 [mecarbinate] (10 µM),0.132
